# Screening data deposited in PubChem BioAssay by SRMLSC.
# NADH enzymes – inhibition of NAD/NADH coupling enzymes, library profiling; coupled PK/LDH NADH assays, four targets; IC50, µM (highest dose often 10 µM), inactives show at the top dose inhibition; hit rate 0.02% among 65,000;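 active means single-dose screening hits from any of four coupled enzyme assays that gave an IC50 when retested across doses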;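 further: the DPM-DC format reads NADH fluorescence rather than 340 nm absorbance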
# Fluor 339 460 – intrinsic fluorescence of library compounds, ex339/em460 – biochemical, MLSMR library, data from DPM-DC assay, artefact control, profiling panel. compound autofluorescence, ex339/em460 nm, NADH buffer; stronger effect = higher value; 1 = no-compound wells, NADH background. fluorescence fold increase at 10 µM. hit rate 5.5% among 65,000. AID 709;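 active means at 10 µM, mean starting fluorescence two-fold or more over control wells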;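 further: signal is the first read of a kinetic run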
# MK inhibit – blocks S. pneumoniae mevalonate kinase. purified MK, PK/LDH-coupled NADH absorbance 340 nm. inhibition, % at 10 µM. hit rate 0.48% among 65,000. AID 555;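 active means ranked among the strongest by inhibition in the single 10 µM screen, a fixed top-ranked set picked for dose follow-up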
# Spn DPM-DC inh – inhibitors of Streptococcus pneumoniae diphosphomevalonate decarboxylase; purified DPM-DC, PK/LDH coupled NADH fluorescence; calls only at 10 µM; hit rate 0.49% among 65,000; AID 556;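 active means the 320 compounds with the highest percent inhibition in the single-dose primary screen, excluding strongly autofluorescent ones, cut at about 32% in these data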;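 further: kinetic rate of NADH fluorescence loss reporting ADP formed by the decarboxylase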
# Spn PMK inh – S. pneumoniae PMK inhibition. AID 539. inhibition, % at 10 µM. hit rate 0.49% among 65,000. purified PMK, PK/LDH-coupled NADH absorbance 340 nm;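 active means top-ranked compounds by inhibition in the single 10 µM screen, taking a fixed number of the strongest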;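 further: 0% = full reaction with DMSO carrier and 100% = background rate without enzyme reaction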
# A340 absorber – absorbance at 340 nm. compound absorbance at 340 nm, fold over control. fold change at 10 µM. AID 708. 65,000 tested, under 10 active;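 active means at 10 µM dose, initial 340 nm absorbance at least 2 fold that of control wells; inactive means change under 2 fold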;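 further: initial absorbance extrapolated from kinetic A340 decline of NADH oxidation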
# Numbers without * were called inactive; i = inactive; · = no result shown; + = active, no number; [ ] = remark or other dose. An excerpt weighted towards active compounds, which were near 6.8% of everything screened.
SMILES,NADH enzymes,Fluor 339 460,MK inhibit,Spn DPM-DC inh,Spn PMK inh,A340 absorber
COc1cc2[nH]c3c(=O)n(CCN4CCCCC4)cnc3c2cc1OC,10%,3.6*,11,·,9,1.1
CC(=O)Nc1ccc(NC(=O)c2cc(C)nn2-c2ccccc2)cc1,3%,1,4,i,1,0.98
CCOC(=O)c1cc(-c2ccco2)nc2c1c(C)nn2-c1ccccc1,7%,2.5*,0,i,5,1.1
COc1cc(C2Nc3cccc4cccc(c34)N2)cc(OC)c1O,2%,3.2*,0,·,18,1
Nc1cccc(-c2nc3ccc(N)cc3s2)c1,11%,3.9*,11,·,11,1.1
CCOC(=O)c1[nH]c2ccc(F)cc2c1NC(=O)CN1CCN(C/C=C/c2ccccc2)CC1,8%,2.6*,9,i,11,1
Cc1cc(-c2cccs2)n[nH]1,1%,1.1,0,i,0,1.1
CCn1c(SCC(=O)NCc2ccc3c(c2)OCO3)nnc1-c1c[nH]c2ccccc12,4%,1.1,5,i,7,1
CCn1nc(NC(=O)c2ccccn2)c2cc3cc(C)ccc3nc21,14%,3*,9,i,12,1.1
Cc1sc2ncnc(Oc3ccc(-n4ccnc4)cc3)c2c1C,3%,1,7,i,8,1
c1ccc(-n2nnnc2SCc2cn3ccccc3n2)cc1,4%,1.1,12,i,0,1
CCCCNC(=O)c1cc2c(=O)n3cccc(C)c3nc2n(CCN2CCOCC2)c1=N,3%,3.8*,4,·,1,1.1
CCn1nc(NC(=O)c2cccnc2)c2cc3ccccc3nc21,3%,1.2,0,i,0,0.99
CCOC(=O)C1=C(C)NC2=C(C(=O)CCC2)C1c1ccsc1 (centres undefined),10%,2.5*,7,i,3,1.1
COc1ccc(CNc2oc(C)nc2C#N)cc1,5%,1,7,i,8,1
O/N=C1/CCc2cccc3cccc1c23,5%,1.2,5,i,11,1
COc1ccc(-c2nc(N3CCOCC3)nc3n[nH]c(N)c23)cc1,7%,0.89,10,i,0,1.1
CCOC(=O)c1sc(Nc2nc3c(OC)cccc3s2)nc1C,9%,2.2*,0,+,10,1
COc1ccc2[nH]c(=O)c(CN(Cc3cccs3)Cc3nnnn3C(C)(C)C)cc2c1,6%,1.8,4,i,12,1
CCn1c2ccccc2c2nnc(SCN3C(=O)c4ccccc4C3=O)nc21,3%,1.1,4,i,4,1.1
O=C(C1CCN(S(=O)(=O)c2ccc(F)cc2)CC1)N1CCOCC1,4%,1.1,3,i,6,1
Cc1ccccc1-c1c(C)oc2cc(O)ccc2c1=O,9%,2.2*,0,·,18,1.1
Cc1cccc(-c2nc(C#N)c(N3CCCCCC3)o2)c1,7%,3.8*,8,·,6,1.1
COc1ccc(-n2nc(C(=O)NCC(=O)NCC3CCCO3)c3ccccc3c2=O)c(OC)c1 (centres undefined),3%,1.1,5,i,3,1
COc1cccc(C(=O)N2CCN(Cc3ccc4c(c3)OCO4)CC2)c1OC,3%,1.1,8,i,0,1
SMILES,NADH enzymes,Fluor 339 460,MK inhibit,Spn DPM-DC inh,Spn PMK inh,A340 absorber
Cc1cc(NC(=O)c2cnc3ccccn3c2=O)no1,15%,3.7*,0,i,15,1.1
Cc1ccc(-c2nnn(CC(=O)N3CCN(c4ccccc4)CC3)n2)o1,2%,1.1,0,i,7,1.1
Nc1c(S(=O)(=O)c2cccs2)c2nc3ccccc3nc2n1Cc1ccc2c(c1)OCO2,14%,2.7*,2,+,6,1.1
Cc1ccc2nc(N3CCN(C(=O)c4cccs4)CC3)c(C#N)cc2c1,8%,2.4*,1,i,11,0.98
COc1ccc(NC(=O)c2ccco2)cc1NC(=O)c1cccnc1,4%,1.1,11,i,0,1
COc1ccc(NC(=O)C(C)Oc2ccc(/C(C)=N\O)cc2)cc1 (centres undefined),2%,1,2,i,5,0.98
Cc1cccc(-c2c3c(=O)n(C)c(=O)n(C)c3cn2-c2ccc(O)cc2)c1,7%,2.1*,10,i,4,1
Cc1sc2ncnc(Sc3nnc4sc5ccccc5n34)c2c1C,5%,1.2,3,i,13,1
CCCn1c(=NC(=O)c2ccc3c(c2)OCO3)c(C#N)cc2c(=O)n3cccc(C)c3nc21,7%,1.4,7,i,13,1
COCCCn1c(-c2ccc(OC)cc2)nc2nc3ccccc3nc21,2%,4*,0,·,3,1.1
CCOc1ccccc1-n1c(SCC(=O)NC(C)CC)nnc1-c1ccoc1C (centres undefined),1%,1.1,3,i,0,0.99
COc1ccc(C(=O)Cn2c(=O)c(CCC(=O)O)nn3c4ccccc4nc23)cc1OC,17%,2.8*,11,i,11,1.1
COC(=O)C1=CN(C)C=C(C(=O)OC)C1c1ccsc1,8%,2.2*,5,·,10,1
CCOC(=O)N1CCC(NC(=O)c2cc(C(=O)NC3CCCC3)ccc2CO)CC1,2%,1,4,i,9,0.98
CCOC(=O)Nc1nnc(CCc2ccccc2)s1,8%,2.6*,7,i,9,1.1
CCn1c(=N)c(C(N)=O)cc2c(=O)n3cccc(C)c3nc21,5%,1.9,9,·,0,1.1
c1ccc2c(c1)NC1(CCCC1)n1c-2nc2ccccc21,5%,5*,0,·,10,1.1
COc1ccc(-c2c(C)oc3c(CN4CCCCC4C)c(O)ccc3c2=O)cc1OC (centres undefined),5%,2.2*,2,·,7,1.1
Cc1cccn2c(=O)c3cc(C(=O)NCc4ccco4)c(=N)n(C(C)C)c3nc12,6%,2.3*,11,·,1,1
COc1ccc(NC(=O)c2ccco2)cc1NC(=O)c1ccc(C)cc1,9%,1.1,0,i,27*,1
Cc1nc2c(c(=O)n1CC1CCCO1)c1nc3ccccc3nc1n2CC(C)C (centres undefined),5%,1.4,13,i,0,0.98
Cc1cc(NCCCCO)n2c(nc3ccccc32)c1C#N,10%,3.6*,6,·,13,1.1
CCOc1ccc2[nH]c(=O)c(CN(CCO)C(=O)c3ccccc3F)cc2c1,6%,3*,0,i,1,1.1
